From ChEMBL document CHEMBL2218924, “A broad activity screen in support of a chemogenomic map for kinase signalling research and drug discovery” (Biochem J, 2013)

Key:
[1] = biological target: T1, cGMP-dependent protein kinase 1 (Homo sapiens) (UniProt Q13976); details: at 1 µM
T1 sequence (whole entry): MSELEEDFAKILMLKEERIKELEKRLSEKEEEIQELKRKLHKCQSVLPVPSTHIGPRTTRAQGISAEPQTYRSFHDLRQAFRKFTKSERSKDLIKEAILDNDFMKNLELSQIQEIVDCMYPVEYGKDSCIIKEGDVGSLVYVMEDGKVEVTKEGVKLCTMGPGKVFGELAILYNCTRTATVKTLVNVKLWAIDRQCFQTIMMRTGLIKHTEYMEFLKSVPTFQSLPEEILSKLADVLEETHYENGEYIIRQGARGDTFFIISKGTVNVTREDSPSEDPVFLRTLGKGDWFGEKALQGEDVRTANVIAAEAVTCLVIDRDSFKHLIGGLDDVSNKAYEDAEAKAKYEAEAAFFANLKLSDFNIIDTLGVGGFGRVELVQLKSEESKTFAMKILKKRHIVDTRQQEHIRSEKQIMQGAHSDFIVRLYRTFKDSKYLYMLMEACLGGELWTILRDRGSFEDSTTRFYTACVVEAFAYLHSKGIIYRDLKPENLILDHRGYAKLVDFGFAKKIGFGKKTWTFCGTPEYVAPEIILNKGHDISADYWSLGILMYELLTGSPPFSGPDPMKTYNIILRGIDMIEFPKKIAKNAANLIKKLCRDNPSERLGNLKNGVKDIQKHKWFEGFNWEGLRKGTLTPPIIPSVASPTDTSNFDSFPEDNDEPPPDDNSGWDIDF

[2] = biological target: T1, cGMP-dependent protein kinase 1 (Homo sapiens); details: at 10 µM
[3] = biological target: T1, cGMP-dependent protein kinase 1 (Homo sapiens); details: at 1 µM; remark: listed apart in the source
[4] = biological target: T1, cGMP-dependent protein kinase 1 (Homo sapiens); details: at 10 µM; remark: listed apart in the source
[5] = biological target: T2, MAP kinase-activated protein kinase 5 (Homo sapiens) (UniProt Q8IW41); details: at 1 µM
T2 sequence (whole entry): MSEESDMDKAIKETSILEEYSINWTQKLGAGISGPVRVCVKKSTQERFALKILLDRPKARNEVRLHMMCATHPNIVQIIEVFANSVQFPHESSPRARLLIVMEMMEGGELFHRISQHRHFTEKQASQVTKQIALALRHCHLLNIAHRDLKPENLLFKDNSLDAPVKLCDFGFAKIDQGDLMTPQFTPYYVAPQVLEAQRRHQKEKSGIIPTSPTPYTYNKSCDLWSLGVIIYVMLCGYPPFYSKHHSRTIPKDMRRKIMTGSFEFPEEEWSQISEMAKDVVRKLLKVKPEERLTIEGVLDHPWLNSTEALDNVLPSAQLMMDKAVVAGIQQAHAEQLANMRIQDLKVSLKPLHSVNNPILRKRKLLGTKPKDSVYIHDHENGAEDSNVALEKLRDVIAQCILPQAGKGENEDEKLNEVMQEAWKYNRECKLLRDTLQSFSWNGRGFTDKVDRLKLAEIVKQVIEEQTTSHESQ

[6] = biological target: T2, MAP kinase-activated protein kinase 5 (Homo sapiens); details: at 10 µM
[7] = biological target: Serine/threonine-protein kinase N2 (Homo sapiens) (UniProt Q16513); details: at 1 µM
[8] = biological target: Serine/threonine-protein kinase N2 (Homo sapiens) (UniProt Q16513); details: at 10 µM
[9] = biological target: Tyrosine-protein kinase FRK (Homo sapiens) (UniProt P42685); details: at 10 µM
[10] = biological target: Tyrosine-protein kinase FRK (Homo sapiens) (UniProt P42685); details: at 1 µM

Sequence of Serine/threonine-protein kinase N2 (Homo sapiens) (Q16513 whole entry, looked up): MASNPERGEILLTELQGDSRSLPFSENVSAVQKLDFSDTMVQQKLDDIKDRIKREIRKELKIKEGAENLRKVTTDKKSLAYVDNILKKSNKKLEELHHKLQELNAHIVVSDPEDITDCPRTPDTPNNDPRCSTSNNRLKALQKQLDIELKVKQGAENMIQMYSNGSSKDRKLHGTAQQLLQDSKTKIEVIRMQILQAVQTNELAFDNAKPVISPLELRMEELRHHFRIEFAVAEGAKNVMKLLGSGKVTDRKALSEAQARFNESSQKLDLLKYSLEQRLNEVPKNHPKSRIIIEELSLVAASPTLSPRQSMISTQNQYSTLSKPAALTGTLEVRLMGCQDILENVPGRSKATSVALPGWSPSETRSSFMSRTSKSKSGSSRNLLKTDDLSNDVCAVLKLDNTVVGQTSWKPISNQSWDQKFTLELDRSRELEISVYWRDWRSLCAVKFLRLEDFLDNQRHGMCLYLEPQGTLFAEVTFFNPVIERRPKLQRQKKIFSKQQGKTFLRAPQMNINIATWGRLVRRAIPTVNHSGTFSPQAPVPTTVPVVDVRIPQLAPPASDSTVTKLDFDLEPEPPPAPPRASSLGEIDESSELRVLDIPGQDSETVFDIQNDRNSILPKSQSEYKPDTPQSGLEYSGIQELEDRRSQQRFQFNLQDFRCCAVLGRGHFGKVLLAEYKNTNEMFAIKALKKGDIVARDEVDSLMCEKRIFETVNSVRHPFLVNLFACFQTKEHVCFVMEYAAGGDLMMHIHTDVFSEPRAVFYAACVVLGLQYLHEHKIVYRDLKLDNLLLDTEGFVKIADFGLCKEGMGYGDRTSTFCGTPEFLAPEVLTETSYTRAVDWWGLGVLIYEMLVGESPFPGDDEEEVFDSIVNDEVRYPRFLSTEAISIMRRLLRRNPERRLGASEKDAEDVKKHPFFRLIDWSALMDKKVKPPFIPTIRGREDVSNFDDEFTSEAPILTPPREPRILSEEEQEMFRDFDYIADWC
Sequence of Tyrosine-protein kinase FRK (Homo sapiens) (P42685 whole entry): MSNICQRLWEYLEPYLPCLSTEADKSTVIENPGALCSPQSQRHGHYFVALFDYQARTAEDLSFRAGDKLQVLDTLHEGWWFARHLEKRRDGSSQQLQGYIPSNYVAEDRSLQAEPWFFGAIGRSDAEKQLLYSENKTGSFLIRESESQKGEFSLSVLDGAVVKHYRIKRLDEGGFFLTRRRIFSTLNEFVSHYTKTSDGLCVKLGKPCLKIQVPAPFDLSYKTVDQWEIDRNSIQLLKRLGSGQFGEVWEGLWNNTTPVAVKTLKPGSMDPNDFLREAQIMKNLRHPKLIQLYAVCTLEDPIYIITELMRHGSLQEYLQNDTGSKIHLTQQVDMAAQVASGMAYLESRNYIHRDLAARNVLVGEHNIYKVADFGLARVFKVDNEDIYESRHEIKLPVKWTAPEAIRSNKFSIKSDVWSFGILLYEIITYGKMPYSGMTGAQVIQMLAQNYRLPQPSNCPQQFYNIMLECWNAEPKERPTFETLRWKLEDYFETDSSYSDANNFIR

SMILES	residual activity [1] [%]	residual activity [2] [%]	residual activity [3] [%]	residual activity [4] [%]	residual activity [5] [%]	residual activity [6] [%]	residual activity [7] [%]	residual activity [8] [%]	residual activity [9] [%]	residual activity [10] [%]
Nc1ncnc2[nH]nc(Nc3ccc(F)cc3)c12	100	79	95	79	109	91	107	80	38	
CN(C)S(=O)(=O)c1ccc2c(c1)/C(=C/c1cc3c([nH]1)CCCC3)C(=O)N2	99		89	80			95	82	48	54
COc1ccc(-c2cnc3c(-c4ccsc4)cnn3c2)cc1	88	90	99	99	93	84	95	130		
O=C(CCCc1ccc(-c2ccccc2F)cc1)Nc1ccc(O)cc1	98	100	97	72		64	100	79	112	97
O=S(=O)(c1cccc2cnccc12)N1CCCNCC1	57	17	68	15			56	10		
COc1cc2nccc(Oc3ccc(NC(=O)Nc4cc(C)on4)c(Cl)c3)c2cc1OC	101	97	105		99	70	97	108	-3	2
O=C1NC(=O)C(c2c[nH]c3ccccc23)=C1c1c[nH]c2ccccc12		43	83	28	98	48	81	37	41	80
Oc1cccc(-c2nc(N3CCOCC3)c3oc4ncccc4c3n2)c1	120			90	98					
O=c1cc(N2CCOCC2)oc2c(-c3ccccc3)cccc12			80	81						
CCCC(=O)Oc1ccc2[nH]c(C(=O)c3cc4ccccc4[nH]3)cc2c1	101	127	79	78	72	44	86	93	85	92
O=C1C(Cl)=C(N2C(=O)CCC2=O)C(=O)c2ccccc21	95	96	101	88		98	86	79	96	88
NC(=O)Nc1sc(-c2ccc(F)cc2)cc1C(N)=O	87	73	84	43	96	58	82	27	19	63
CCCCc1c(-c2ccc(OC)cc2)[nH]c2nccnc12		116	107		73	108	88	76	51	60
Nc1n[nH]c2nc3ccccc3nc12		88		59	95			74	92	98
O=C1Cc2c([nH]c3ccc(Br)cc23)-c2ccccc2N1	98	97	83	74	97	70	60	26	40	68
CC(C)(C)n1nc(Cc2cccc3ccccc23)c2c(N)ncnc21	109	97	86	95	75	33			0	26
O=C(Nc1nc2ccccc2n1CCN1CCOCC1)c1cccc([N+](=O)[O-])c1	100	101	83	88			78	115		
O=S(=O)(NCCNC/C=C/c1ccc(Br)cc1)c1cccc2cnccc12	4	4	4	4			26	4		
CC(C)c1nn(-c2c(Cl)cccc2Cl)c2nc(Cc3ccc(OCCO)cc3)[nH]c(=O)c12	103	102	91	48		73	89	91	35	72
c1ccc(-c2cnc(Nc3ccc(OCCN4CCCC4)cc3)s2)cc1	122	136	70	77	120	111	102	100	16	72
Cc1cc(C)c(/C=C2\C(=O)Nc3ccccc32)[nH]1	104	103		78	78					
O=C(NC(NC(=S)Nc1ccc(F)c([N+](=O)[O-])c1)C(Cl)(Cl)Cl)C(c1ccccc1)c1ccccc1 (stereo not drawn)	96	92	97	73	87	49	94	102	47	71
O=C1Nc2ccc(Cl)cc2/C1=C/c1cc(Cl)c(O)c(Cl)c1	84	79	79	44	95	17	99	94	5	56
